Screening results from PubChem.
TTR transcr act – activators of transthyretin transcription; SH-SY5Y TTR promoter Gaussia luciferase, luminescence; 100% = recombinant luciferase protein wells; activation, % at 16.7 µM; actives 1.3% (n = 92,000);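 active means activation above the mean of all tested compounds plus 3 SD, cut at about 9.5% in these data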;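 further: cells exposed to compounds for one day before reading; 0% = median of all test compound wells on the plate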
HuH7 TTR inh – decreases TTR transcription in HuH7 cells in activator counter-screen; shares compounds with TTR transcr act; HuH7 TTR promoter-Gaussia luciferase reporter, luminescence; inhibition, % at 16.7 µM; actives 4% (n = 1,100); AID 1117279;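 active means average inhibition above the solvent-only control wells' mean plus 3 SD, cut at about 15% in these data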;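 further: 0% = cells with DMSO only and 100% = cells with inhibitor control FD; inhibitors lower well luminescence so higher value means more inhibition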
TTR act confirm – human TTR transcription activation, confirmation; shares compounds with TTR transcr act; SHSY5Y TTR promoter Gaussia luciferase, luminescence; 100% = purified Lucia enzyme wells, no cells; activation, % at 16.7 µM; 1,100 tested, under 10 active;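 active means mean activation above a set limit taken from the earlier primary screen, cut at about 11% in these data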;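 further: 0% = DMSO-treated cells and 100% = recombinant Lucia luciferase without cells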
Starred values were filed as active, the others as inactive. Shown is part of a subset that was picked to be rich in hits.

SMILES	TTR transcr act	others
Cc1ccc(C2(c3noc(CN(C)Cc4cccnc4)n3)CCCC2)cc1	0
COc1ccc(/C=C(\C#N)C(=O)Nc2cc(C)c(Cl)cc2OC)cc1O	12*	HuH7 TTR inh=-4;TTR act confirm=0
COC(=O)[C@]12C[C@H](CC(=O)N3CCCC3)C(=O)N(Cc3ccc(Cl)cc3Cl)C1=C[C@H](C(C)C)O[C@@H]2C1CC1	-1
COC(=O)c1ccc(NC(=O)c2cn(-c3cccc(C)n3)cn2)cc1	30*	HuH7 TTR inh=-11;TTR act confirm=0
NC(=O)CC(NC(=O)Cc1ccc(Br)cc1)c1ccc(NC2CCCCCC2)c([N+](=O)[O-])c1 (centres undefined)	10*	HuH7 TTR inh=-8;TTR act confirm=0
NC(=O)CC(NC(=O)Cc1ccc(Br)cc1)c1ccc(NC2CCCC2)c([N+](=O)[O-])c1 (centres undefined)	2
O=C(Nc1ccc(N2CCN(C(=O)c3ccc(Cl)cc3)CC2)cc1)c1ccc2c(c1)OCCO2	-6
c1ccc(-n2ncc3c(NCCN4CCCCC4)ncnc32)cc1	0
COP(=O)(O)C(Cc1ccccc1)NC(=O)OCc1ccccc1 (centres undefined)	0
CC(C(=O)NCCC1=CCCCC1)c1ccc([N+](=O)[O-])cc1 (centres undefined)	6
C[C@]12C(=O)N(c3cccc(Cl)c3)C(=O)N1[C@@H]1c3ccccc3OC[C@@H]1[C@H]2c1ccccc1	3
CCOc1ccc(OCC)c(S(=O)(=O)n2cnc(C)c2)c1	-1
O=C(NNC(=O)c1cnccn1)c1ccc(Cl)cc1	-2
COc1ccc(-c2cc(C(F)(F)F)n3nc(C(=O)N4CCOCC4)nc3n2)cc1	3
O=C(O)CCc1ccccc1OC(=O)c1ccccc1	1
O=C(Nc1cccc(Br)c1)OC1CC2CC1[C@H]1CCCCN1[C@H]2Cc1ccccc1 (some centres undefined)	1
Cc1ccc2cccc(S(=O)(=O)Nc3ccc4c(c3)OCO4)c2n1	14*	HuH7 TTR inh=-19;TTR act confirm=2
COc1ccc(Cc2nc3ccc(C(=O)N4CCCC4)cc3o2)cc1	-1
CSc1ccc(CNCC(O)c2ccccc2)cc1 (centres undefined)	4
O=C(CSc1nnc(CNC(=O)c2c(F)cccc2F)o1)Nc1ccc2c(c1)OCCO2	11*	HuH7 TTR inh=-2;TTR act confirm=5
C[C@H]1CN([C@@H](C)CO)C(=O)CCCn2nncc2CO[C@H]1CN(C)C(=O)c1cc(-c2ccccc2)on1	14*	HuH7 TTR inh=-7;TTR act confirm=-1
CCOc1ccc(-c2nc(CSCC(=O)NC3CCC3)c(C)o2)cc1	-2
O=C(CN1C(=O)CCSc2ccc(S(=O)(=O)N3CCCC3)cc21)NCc1ccccc1Cl	3
COC(=O)[C@]12C[C@H](CC(=O)N3CCN(C(=O)c4ccco4)CC3)C(=O)N(CCc3ccc(OC)c(OC)c3)C1=C[C@H](C(C)C)O[C@@H]2C1CC1	1
O=C1CCC[C@H]2C[C@H](NCc3cccnc3)CC[C@]23CCCN13	2
SMILES	TTR transcr act	others
COc1cc(CNCc2ccccn2)ccc1OCc1ccccc1Cl	-1
Cc1coc2c(C)c3oc(=O)c4c(c3cc12)CCCC4	12*	HuH7 TTR inh=-6;TTR act confirm=0
O=C(CN(C(=O)CNS(=O)(=O)c1ccc(F)cc1)c1cccc(F)c1)NCC1CCCO1 (centres undefined)	-1
O=C(Cc1nnc(NC(=O)Nc2ccc(F)cc2)s1)Nc1ccccc1	3
COc1cccc(-c2nn(-c3ccccc3)cc2/C=C(/NC(=O)c2ccccc2)C(=O)O)c1	1
Cc1n(N)c2ccccc2[n+]1CC(=O)c1ccccc1	0
COc1c2c(nc3occc13)C(CC=C(C)C)(OC)C(OC(C)=O)CC2 (centres undefined)	-2
N#Cc1ccc(-c2ccccc2)nc1SCC(=O)c1cc2ccccc2oc1=O	1
COc1ccc(N2CCN(C(=S)NCc3ccccc3)CC2)cc1	1
CCCCOCCCNC(=O)C[C@H]1C[C@@]2(C(=O)OC)C(=C[C@H](C3CCCC3)O[C@@H]2C)N(Cc2ccco2)C1=O	0
COc1ccc(-c2cnc(NCc3cc4c(cc3[N+](=O)[O-])OCO4)n2C)cc1	1
CCOCCCNC(=O)CN1C(=O)COc2ccc(S(=O)(=O)N3CCCC3)cc21	11*	HuH7 TTR inh=-12;TTR act confirm=0
O=C(O)c1cccc(C(=O)c2cccc3ccccc23)c1	-1
CCN(CC)CCCNC(=S)N(Cc1ccco1)Cc1cc2cc3c(cc2[nH]c1=O)OCCO3	1
CC(C)NC(=O)OC[C@@H]1CSCCS(=O)(=O)N1	1
CC1CCC(=O)N(CCOc2ccccc2)CC1 (centres undefined)	1
CC(C)C[C@H](NC(=O)N1CC(=O)Nc2ccccc21)C(=O)N[C@@H](C(=O)O)c1ccccc1	0
O=S(=O)(Nc1ccc2c(c1)OCCO2)c1cccc2nsnc12	1
Cc1nn(-c2ccccc2)cc1C(c1c(N)[nH]c(=S)[nH]c1=O)c1c(N)[nH]c(=S)[nH]c1=O	3
CCCCN1C(=O)C(O)(CC(=O)c2ccccn2)c2ccccc21 (centres undefined)	1
